# MCF10A rerep: DNA re-replication induction in MCF 10a cells; Potency, µM (titrated, usually from 46.1 µM), for inactives: at the highest dose activity, positive = re-replication, most hits filed as activators; AID 624296; 350,000 compounds, 2.9% hits; MCF 10A DNA re-replication, Hoechst nuclear intensity, 48 h; further: potency means the concentration at half of the fitted maximal effect; % of control where 0% means no effect; nearly all actives have a fitted effect of over 50% in size
# SW480 rereplic: inducers of DNA re-replication in SW480 colon cancer cells. 340,000 compounds, 1.8% hits. Potency, µM (titrated, usually from 46.1 µM), without a hit: at the top dose re-replication activation, hits mostly activators. SW480 DNA re-replication, Hoechst DNA content imaging, 48 h; further: potency means the concentration at half of the fitted maximal effect; % of control where 0% means no effect; nearly all actives have a fitted effect of over 55% in size
#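 Per well, 250 cells were exposed to pinned compound for 48 hr. Nuclear DNA was visualised with Hoechst (40 min, 37 C) and total object intensity recorded by fluorescence scanning.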
# KB-V1 cytotox: kills drug-selected multidrug resistant KB-V1 cells. KB-V1 MDR cells viability, CellTiter-Glo, 72 h. Potency, µM (doses to about 46.1 µM), actives largely listed as cytotoxic. 400,000 compounds, 3.4% hits. AID 1347076; further: potency means the concentration at half of the fitted maximal effect; on the % scale 0 is the no-effect control and ±100 the full control effect; nearly all actives have a fitted effect of over 60% in size
#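 qHTS viability screen in drug-selected KB-V1 MDR cells: 72 h compound treatment at 37 degrees C, ATP luminescence end point.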
# KB-3-1 cytotox: kills parental KB-3-1 adenocarcinoma cells | KB-3-1 viability, CellTiter-Glo ATP luminescence, 72 h | Potency, µM (top dose mostly 46.1 µM), most hits filed as cytotoxic | 400,000 compounds, 1.4% hits; further: potency means the concentration at half of the fitted maximal effect; on the % scale 0 is the no-effect control and ±100 the full control effect; nearly all actives have a fitted effect of over 60% in size
#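 Multi-concentration cytotoxicity screen in KB-3-1 cells grown in DMEM lacking phenol red with 10% FBS. After 72 h at 37 °C with compound, ATP-dependent luminescence was recorded.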
# IL1B secr inh: inflammasome signaling inhibition, IL-1 beta readout; THP-1 LPS/ATP IL-1B secretion, AlphaLISA, 16 h; hits give low values; activity change, % at 57.5 µM; 360,000 compounds, 4.7% hits; AID 743279; in the data active means activity change below about -50%; inconclusive means mostly about -30% to -49%; further: on the % scale 0 is the no-effect control and ±100 the full control effect
#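 Secreted IL-1B measured by AlphaLISA bead assay after 16 h compound exposure of THP-1 cells; compounds (final up to 57.5 uM) added 1 h before LPS (250 ng/mL) and ATP (1.25 mM) stimulation; lower signal means less secretion.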
# * marks the source's active call; other numbers are inactive results; i = inactive; ? = inconclusive; nt = no result given; [ ] = dose if it differs, or a comment. Only some compounds are listed: those with a hit (about 9.9% of all), similar ones and a draw of the others. Unless noted, the call rests on the fitted dose curve; in most records, active means well fitted curve in the direction sought with a large enough effect; inconclusive means small, poorly fitted or top-dose-only effect, or another doubt; inactive means no such curve, though single readings can be large; an effect the other way counts as inactive or inconclusive.
SMILES,MCF10A rerep,SW480 rereplic,KB-V1 cytotox,KB-3-1 cytotox,IL1B secr inh
CC1=C(O)C(=O)C(C2=C(O)C(=O)C(C)=C(O)C2=O)=C(O)C1=O,0%,-11%,?,?,-15
Cc1ccc(Nc2nnc(SCC(=O)NC3CCCc4ccccc43)s2)cc1 (stereo not drawn),-3%,4%,i,i,-8
Cc1cccn2c(=O)c3cc(C(=O)NCCCN4CCCC4=O)n(C)c3nc12,-7%,?,i,i,-77*
COC1CCCN(C(=O)c2ccc3oc(Cc4ccc(Cl)cc4)nc3c2)C1 (stereo not drawn),9%,-5%,2.6µM*,i,0
O=C(/C=C/c1cccc(O)c1)c1ccc(N2CCOCC2)cc1,7%,?,i,?,-94*
CC1(C)O[C@@H]2C[C@H]3[C@H]4C[C@H](F)C5=CC(=O)CC[C@]5(C)[C@@H]4[C@H](O)C[C@]3(C)[C@]2(C(=O)CO)O1,0%[20.6 µM],-8%[20.6 µM],nt,nt,nt
CCn1cc(CNCc2cn(C)nc2-c2ccc(C3CCCCC3)cc2)cn1,?,12%,?,i,-63*
CC(=O)N/C(=C\c1ccccc1)C(=O)OCc1ccccc1,-1%,-2%,i,i,-3
CCCC(=O)Nc1ccc(-c2nc3cc(C)ccc3o2)cc1,-1%,-5%[9.22 µM],i,i,57
Cc1ccc(OCCNc2ccc(C(F)(F)F)cc2[N+](=O)[O-])cc1,-1%,-2%,i,i,-2
Cc1cccc(C)c1NC(=O)CN(C)C(=O)c1ccc(-c2cccc(C(F)(F)F)c2)o1,-27%,4.1µM*,i,i,-1
CC1(C(=O)NS(=O)(=O)c2ccccc2Cl)CCN1C(=O)Cc1ccccc1Cl (stereo not drawn),nt,nt,i,i,28
COc1cc(C(C)=O)ccc1OCC(=O)Nc1cc(S(=O)(=O)N2CCOCC2)ccc1N1CCCC1,?,-7%,i,i,-14
COc1ccc(C(C)=O)cc1CSc1nnc(C)s1,-1%,-3%,i,i,-4
S=C(NCC1CCCO1)c1ccc(Br)cc1 (stereo not drawn),?,-12%,i,i,-84*
Cc1ccccc1-c1cnc(C(O)c2ccc(Cl)c(F)c2)[nH]1 (stereo not drawn),nt,nt,i,i,-62*
O=C(Nc1ccc(F)cc1)c1cc(S(=O)(=O)Nc2ccc(F)cc2)cs1,43%,23%,i,i,20
COc1ccc(CN(CC(=O)NC2CCCC2)C(=O)c2csnn2)cc1,1%,-60%,i,i,-18
CCOc1ccc(NC(=O)CN2CCN(C3c4ccccc4-c4ccccc43)CC2)cc1,?,12%,18µM*,i,-7
COCCNC(=O)c1cc2oc3ccccc3c2n1C,8%,-4%,23µM*,i,-1
Cc1nc(N/N=C/c2cccc(F)c2)cc(N2CCOCC2)n1,1%,?,?,i,-97*
COC(=O)C1=C(C)N(Cc2ccco2)C(=O)/C1=C\c1ccc([N+](=O)[O-])cc1,?,?,?,?,-102*
COc1ccc(Cl)cc1C(=O)NCC(c1ccco1)N1CCCC1 (stereo not drawn),9%,-4%,9.2µM*,i,14
COc1ccc(OC)c(C(=O)CSc2ncc3c(n2)-c2ccccc2N(Cc2ccccc2C)S3(=O)=O)c1,nt,nt,?,i,nt
Cc1ccc(S(=O)(=O)c2cccc(S(=O)(=O)N3CCCC3)c2)cc1S(=O)(=O)N1CCCC1,13%,-1%,2.6µM*,21µM*,-14
SMILES,MCF10A rerep,SW480 rereplic,KB-V1 cytotox,KB-3-1 cytotox,IL1B secr inh
CCCCCc1c(C)nc(N2CCc3ccccc32)[nH]c1=O,-4%,?,3.3µM*,?,4
CC1(c2ccc3c(c2)OCO3)NC(=O)N(CC(=O)Nc2ccccc2[N+](=O)[O-])C1=O (stereo not drawn),-1%,-2%,15µM*,i,38
CCC1=Nc2cc(C(=O)NCCCN3CCOCC3)ccc2Sc2ccccc21,?,7%,i,i,4
CCOC(=O)c1c(NC(=O)COc2ccccc2)sc2c1CC(C)(C)NC2(C)C,3%,9%,?,?,-4
CCc1cc2c(=O)c(-c3cscn3)coc2c(CN(C)C)c1O,10µM*,?,i,i,11
O=C(COc1ccccc1C(=O)Nc1ccccc1)Nc1ccccc1Br,nt,nt,i,i,nt
COCCN(CC1CCCN(C2Cc3ccccc3C2)C1)C(=O)c1ccc(C(C)=O)cc1 (stereo not drawn),?,0.32µM*,i,i,-17
Cc1ccc(NC(=O)Cc2ccc(Cl)c(Cl)c2)cc1S(=O)(=O)N(C)C,?,?,2.6µM*,23µM*,-24
COc1cc2ccc(C(=O)O)cc2cc1OC,nt,nt,i,i,-15
CCOP(=O)(OCC)C(Nc1ccccc1)c1ccc2c(c1)OCO2 (stereo not drawn),0%,-25%,?,i,5
CCOc1ncccc1C(=O)N1CCN(C(c2ccccc2)c2ccccc2)CC1,?,0%,?,i,-90*
Cc1nn(Cc2cccc(F)c2)c(C)c1NC(=O)c1c(Cl)cnn1C,-7%,-3%,i,i,-7
COC(=O)c1ccc(C(=O)N2CCCCCC2(C)C(=O)NC(C)C)cc1 (stereo not drawn),nt,nt,i,i,17
COc1ccc(C(NC(=O)C2CCN(CCOc3ccc(F)cc3)CC2)c2cccs2)cc1 (stereo not drawn),nt,nt,i,i,nt
O=C(NC1CC1)c1ccc2nc(-c3ccco3)c(-c3ccco3)nc2c1,nt,nt,i,i,nt
O=C(O)C1=C(CSc2nnnn2CS(=O)(=O)O)CS[C@@H]2[C@H](NC(=O)[C@H](O)c3ccccc3)C(=O)N12,5%,-5%,nt,nt,nt
CCOc1cc(C(C(=O)NCC2CCCO2)N(C(=O)Cn2nnc3ccccc32)c2ccc(C(C)=O)cc2)ccc1O (stereo not drawn),3%,19%,i,i,-2
CCOC(=O)COc1cccc2c(=O)n(CC(=O)NCc3ccc4c(c3)OCO4)ccc12,?,7.3µM*,i,?,-5
COc1ccc(CN(C(=O)c2snc(C(N)=O)c2N)C(CC(C)C)C(=O)NC2CCCCC2)cc1 (stereo not drawn),17%,22%,i,i,-71*
COc1ccc(C2=NN(C(=O)c3cccs3)C(c3ccccc3O)C2)cc1 (stereo not drawn),21µM*,24%,i,i,-59*

# Screening data deposited in PubChem BioAssay by National Center for Advancing Translational Sciences (NCATS).
